High-throughput results (PubChem BioAssay)
Only some compounds are listed: those with a hit (about 2.8% of all), similar ones and a draw of the others.
NCF1 inh: blocks human p47phox regulatory protein of NADPH oxidases; p47phox/p22phox peptide binding, fluorescence polarization, 2 h; P14598; actives 0.53% (n = 220,000); inhibition, % at 24.7 µM;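 active means inhibition above about 30%, limit read from the data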;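 further: 0% = p47phox with labelled peptide and 100% = labelled peptide alone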
Wee1 stabilizer: inhibitors of human Wee1 degradation; actives 1.2% (n = 220,000); P30291; HeLa Luc-Wee1K328M stability, luciferase luminescence; 100% = proteasome inhibitor MG132 effect; reporter increase, % at 5 µM;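 active means activation above the mean of all tested compounds plus 3 SD, set per screening run, cut at about 8.8% in these data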;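 further: cells exposed to compound for 20 h before luminescence read; 0% = DMSO alone and 100% = MG132 at 30 µM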
PGE2 EP2 inh: inhibitors of human EP2 prostaglandin E2 receptor | P43116 | C6 glioma cells expressing human EP2, cAMP TR-FRET; cells stimulated with saturating PGE2 | inhibition, % at 25 µM | actives 0.52% (n = 260,000);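 active means percent inhibition above 40 after rounding to a whole number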;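 further: rat C6 glioma host cells with rolipram phosphodiesterase inhibitor present; the protocol text gives 20 µM as final concentration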
Target sequence (P43116 whole entry, looked up): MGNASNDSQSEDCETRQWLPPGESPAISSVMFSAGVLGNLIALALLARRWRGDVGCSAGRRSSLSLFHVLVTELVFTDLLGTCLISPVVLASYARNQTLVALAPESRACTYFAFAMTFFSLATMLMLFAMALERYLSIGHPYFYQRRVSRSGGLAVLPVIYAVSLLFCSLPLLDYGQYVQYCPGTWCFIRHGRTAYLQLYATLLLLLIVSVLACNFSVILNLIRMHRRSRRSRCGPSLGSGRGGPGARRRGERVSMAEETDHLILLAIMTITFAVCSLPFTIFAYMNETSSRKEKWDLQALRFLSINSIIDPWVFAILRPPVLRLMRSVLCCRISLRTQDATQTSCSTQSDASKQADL
EP2 mod: modulators of human EP2 prostaglandin E2 receptor. EP2-expressing cells, cAMP HTRF FRET, PGE2 co-stimulation. actives 0.83% (n = 260,000). AID 940. P43116. induction, % at 25 µM;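 active means compounds whose cAMP rise, as percent of the full-agonist control response, exceeds 60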;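 further: rat C6 glioma line stably carrying human EP2 under a CMV promoter; the protocol text gives 20 µM as final concentration; 100% = response of wells given 1 µM PGE2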
HSV augment: increases HSV replication in cells; AID 1956; HSV replication augmentation in cells, fold increase; maximum fold increase; actives 0.005% (n = 220,000); in the data active means maximum fold increase above about 1.5; tested in PC3 cells
Furin inh: human furin inhibition; purified furin, fluorogenic substrate cleavage; inhibition, % at 20 µM or 30 µM; actives 0.061% (n = 220,000); in the data active means inhibition above about 25%
* = called active by the depositor; i = inactive; ? = inconclusive; . = not tested or not shown; + = active, no number.

SMILES | NCF1 inh | Wee1 stabilizer | PGE2 EP2 inh | EP2 mod | HSV augment | Furin inh
COc1ccc(-c2nnc(SCC(=O)Nc3ccccc3C)n2C)cc1OC | . | . | 5 | -1 | . | .
C/C(N)=C(/C#N)C(=O)COC(=O)c1ccncc1 | -7 | 3 | 8 | -5 | i | -9
O=C(COC(=O)Cn1cnc2ccccc21)Nc1cc2c(cc1Cl)C(=O)c1ccccc1C2=O | 14 | 11* | 8 | -52 | i | -11
CCN(c1ccccc1)S(=O)(=O)c1ccc(Cl)c(NC(=O)Nc2ccc(Cl)cc2C#N)c1 | -6 | 1 | 3 | 61* | i | -22
CC(C)c1ccc(N(CC(=O)NCc2ccc3c(c2)OCO3)S(C)(=O)=O)cc1 | . | . | 14 | 13 | . | .
O=C(/C(=C/O)N=Nc1cccc(C(F)(F)F)c1)c1ccccc1 | -10 | -5 | 5 | 62* | i | -16
CCN=C(Nc1ccc2c(c1)OCO2)SC1CC(=O)N(c2ccc(OC)cc2)C1=O (centres undefined) | -5 | -1 | 12 | -38 | i | -25
COc1ccc(C(=O)NCc2ccccn2)cc1 | -6 | 0 | 5 | 28 | i | -23
O=C(NC1CCCc2ccccc21)C1CCCN(S(=O)(=O)Cc2ccccc2)C1 (centres undefined) | . | . | 10 | 2 | . | .
CC(C)N1CCC(N2CCN(CC#Cc3ccccc3)CC2CCO)CC1 (centres undefined) | 3 | 16* | 5 | 1 | i | -23
Cc1ccc(CSc2nnc(SCC(=O)N/N=C/c3c[nH]c4ccccc34)s2)cc1 | 39* | -1 | 8 | -30 | i | -16
CCOc1ccc2[nH]c(=O)c(CN(CCc3ccccc3)Cc3nnnn3C3CCCCC3)cc2c1 | . | . | 2 | 62* | . | .
CC(=O)NC1(c2ccccc2F)CCN(Cc2cc(Cl)c3c(c2)OCO3)CC1 | . | . | 7 | -13 | . | .
CCCC(c1nnnn1C1CCCC1)N1CCN(c2ccccc2OC)CC1 (centres undefined) | . | . | 11 | 14 | . | .
COc1ccc(OC)c(N(CC(=O)Nc2cccnc2)S(C)(=O)=O)c1 | -4 | 9.6* | 10 | 10 | i | -14
CCCC(=O)N1CCN(c2ccc(NC(=O)c3ccc([N+](=O)[O-])o3)cc2)CC1 | -9 | 8 | 26 | -69 | i | -7
CCOC(=O)c1cc2sc(C(=O)CCC(C)O)cc2[nH]1 (centres undefined) | . | . | . | -28 | . | .
COc1ccc(CC(=O)Nc2nn(C)c3nc4c(C)cccc4cc23)cc1 | -12 | 4 | 48* | -22 | i | -17
Cc1ccccc1C(=O)Nc1ccc2c(C#N)c3nc4ccccc4nc3n2c1 | 34* | -2 | 16 | -35 | ? | 1
CCOc1ccc(-n2c(SCC(=O)N3CCc4ccccc43)nnc2-c2c[nH]c3ccccc23)cc1 | 48* | 1 | 7 | 28 | . | -12
S=C(NCc1ccccc1)NCc1ccc2c(c1)OCO2 | -1 | 8.9* | 7 | -5 | i | -17
Brc1cccc(Cn2c(-c3cncs3)nc3ccccc32)c1 | 3 | 2 | 10 | 61* | i | -24
O=c1[nH][nH]c(=S)n1-c1ccccc1C(F)(F)F | 60* | 2 | 5 | 17 | i | -29
Cc1ccc(SCCCCN2C(=O)NC(C)(C)C2=O)cc1 | -3 | -2 | 16 | -6 | i | 33*
CCN(CC)c1ccc(C=C(c2nnnn2-c2ccccc2)c2nnnn2-c2ccccc2)cc1 | -28 | 2 | 8 | -7 | 3.1* | -5
SMILES | NCF1 inh | Wee1 stabilizer | PGE2 EP2 inh | EP2 mod | HSV augment | Furin inh
Cc1ccccc1-n1c(SCC(=O)NCc2cccs2)nc2ccccc2c1=O | 30* | -2 | 6 | 12 | i | -15
CCCOC(=O)C(C)n1cnc2sc(C(=O)OCC)c(C)c2c1=O (centres undefined) | . | . | 21 | 4 | . | .
Cc1cc(C(=O)OCC(=O)c2cccc([N+](=O)[O-])c2)c2ccccc2n1 | 4 | 9.5* | 5 | 20 | i | -21
Cc1noc(C)c1COC(=O)/C=C/c1ccccc1Cl | 0 | 0 | 6 | 24 | i | 2
Cc1ccc2oc(Nc3nc(-c4ccccc4)cc(=O)[nH]3)nc2c1 | 45* | -3 | 4 | -18 | i | -21
COc1ccccc1NC(=O)C1=C(C)NC2=C(C(=O)CC(C)(C)C2)C1c1cccs1 (centres undefined) | . | . | 15 | 63* | . | .
O=c1[nH]c(CN(CCc2ccccc2)C(=S)NCc2ccco2)nc2ccccc12 | . | . | 0 | -36 | . | .
O=C(NC1(c2ccccc2F)CCCC1)c1cccc(-n2cnnc2)c1 | . | . | 7 | 2 | . | .
CCOC(=O)CN1CCC2(CC1)NC(=O)c1ccccc1O2 | . | . | . | -7 | . | .
CNc1nc(NCCOC23CC4CC(CC(C4)C2)C3)nc(OCC(F)(F)F)n1 | 0 | -2 | -3 | 12 | i | 29*
CC1CN(C(=O)Cn2ncc3cccn3c2=O)CC(C)O1 (centres undefined) | . | . | 7 | -30 | . | .
Cc1cc2cc3c(cc2n2c(SCC(=O)Nc4ccc(F)c(Cl)c4)nnc12)OCCO3 | . | . | 11 | -13 | . | .
c1ccc(-c2nnc(CN3CCN(C(c4ccccc4)c4ccccc4)CC3)o2)cc1 | 159* | 0 | 10 | 61* | i | -19
CC1CCc2c(sc3ncn(C4CCN(CCC(N)=O)CC4)c(=O)c23)C1 (centres undefined) | . | . | 3 | -27 | . | .
Cc1cc(C)c2cc(C(c3nnnn3C3CCCCC3)N3CCCc4ccccc43)c(=O)[nH]c2c1 (centres undefined) | . | . | 8 | 71* | . | .
CCOC(=O)c1nn(-c2cccc(C(F)(F)F)c2)c(=O)c(C#N)c1C | . | . | 6 | -20 | . | .
O=C(c1nnsc1S(=O)c1ccc(Cl)cc1)N1CCOCC1 (centres undefined) | 9 | 1 | 21 | -77 | i | -10
O=C(NCCN1CCC(O)(c2ccc(F)cc2)CC1)c1c(F)cccc1Cl | . | . | 4 | -6 | . | .
Cc1cc(-c2cc(N)c(=O)n(CC(=O)NC3CCCCC3)n2)c(C)o1 | . | . | 7 | -14 | . | .
C=C(C)CNC(=S)N/N=C/c1ccc([N+](=O)[O-])cc1 | -6 | 1 | 4 | -35 | i | 8
O=C(Cn1nc(-c2cccs2)n(-c2cccnc2)c1=O)NC1CC1 | . | . | . | -6 | . | .
CCCCOc1ccc(C(=O)NCc2ccccn2)cc1 | 38* | 1 | 11 | 4 | i | -18
CCOC(=O)c1c(NC(=O)CSc2nnc(C)c(=O)[nH]2)sc(C)c1-c1ccc(C)cc1 | -18 | 0 | 7 | 27 | i | -27
O=C(CSc1nc(-c2ccco2)cc(C(F)(F)F)n1)NC1CCCCCC1 | . | . | 13 | -141 | . | .
Cc1ccc(O)c(NC(=O)c2cnn3c(C)cc(C)nc23)c1 | . | . | 6 | -35 | . | .
Cn1ncc(Br)c1C(=O)Nc1ccc(F)cc1F | -5 | -1 | 10 | -9 | i | -15
CC(=O)Nc1ccc(NC(=O)c2ccccc2)nc1 | . | . | 12 | -17 | . | .
O=C(CCCN1C(=O)/C(=C/c2ccccc2)SC1=S)Nc1cccc(O)c1 | -21 | 1 | 70* | -80 | i | -3
Cc1ccc(-c2nn(CC(=O)NCc3cc(-c4nn(C)c(=O)c5ccccc45)ccc3C)c(=O)c3ccccc23)cc1 | 59* | 3 | . | -10 | . | -22
